According to PubChem BioAssay AID1159580 (chemical genetic matrix, 2015):
In all, about 5,500 compounds went through this assay and about 2,000 (36%) were called active. Roughly 18% stayed inconclusive and do not appear here. Cut-off read from the data, not from the text of the source: active = normalized growth mostly below about 0.91 (no sharp cut-off); inconclusive = no clear call, values can overlap the other calls; inactive = mostly above about 0.92. This is one part of the list.

Assay: chemical genetic growth profiling, strain panel (AID 1159580);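 note: tested at 20 µM; growth read once vehicle control cultures reached saturation at 30 °C; 1 = growth at the plate median or of vehicle wells; lower values mean less growth of the strain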
Settings: growth OD

Measured: normalized growth

Cc1c(N(C)CS(=O)(=O)O)c(=O)n(-c2ccccc2)n1C
inactive: S. cerevisiae deletion strains, locus YJR075W, strain HOC1, hits give low values 1 | S. cerevisiae deletion strains, locus YKL009W, strain mrt4, hits give low values 1.03 | S. cerevisiae deletion strains, locus YKL068W, hits give low values 0.998 | S. cerevisiae deletion strains, locus YKL085W, strain MDH1 (second series), hits give low values 0.99 | S. cerevisiae deletion strains, locus YKL085W, strain MDH1, hits give low values 0.99 | S. cerevisiae deletion strains, locus YKL160W, strain elf1, hits give low values 1.02 | S. cerevisiae deletion strains, locus YKL190W, strain CNB1, hits give low values 1.01 | S. cerevisiae deletion strains, locus YKR001C, strain vps1, hits give low values 1.01 | S. cerevisiae deletion strains, locus YKR026C, strain gcn3, hits give low values 1.01 | S. cerevisiae deletion strains, locus YKR091W, strain srl3, hits give low values 1.01 | S. cerevisiae deletion strains, locus YLL001W, strain dnm1, hits give low values 1.01 | S. cerevisiae deletion strains, locus YLL026W, hits give low values 1.01 | S. cerevisiae deletion strains, locus YLL041C, strain sdh2, hits give low values 1 | S. cerevisiae deletion strains, locus YLR027C, strain aat2, hits give low values 1.01 | S. cerevisiae deletion strains, locus YLR039C, strain RIC1, hits give low values 0.92 | S. cerevisiae deletion strains, locus YLR058C, strain SHM2, hits give low values 0.987 | S. cerevisiae deletion strains, locus YLR102C, strain apc9, hits give low values 0.984 | S. cerevisiae deletion strains, locus YLR113W, strain HOG1, hits give low values 0.996 | S. cerevisiae deletion strains, locus YLR221C, strain rsa3, hits give low values 1.01 | S. cerevisiae deletion strains, locus YLR258W, strain gsy2, hits give low values 1.01 | S. cerevisiae deletion strains, locus YLR262C, strain YPT6 (second series), hits give low values 0.999 | S. cerevisiae deletion strains, locus YLR262C, strain YPT6, hits give low values 0.962 | S. cerevisiae deletion strains, locus YLR268W, strain sec22, hits give low values 0.992 | S. cerevisiae deletion strains, locus YLR320W, strain mms22, hits give low values 1.03 | S. cerevisiae deletion strains, locus YLR330W, strain CHS5, hits give low values 0.993 | S. cerevisiae deletion strains, locus YLR342W, strain FKS1 (second series), hits give low values 0.961 | S. cerevisiae deletion strains, locus YLR342W, strain FKS1, hits give low values 1.02 | S. cerevisiae deletion strains, locus YLR357W, strain rsc2, hits give low values 1.03 | S. cerevisiae deletion strains, locus YLR370C, strain arc18, hits give low values 1 | S. cerevisiae deletion strains, locus YLR371W, strain rom2, hits give low values 0.977 | S. cerevisiae deletion strains, locus YLR384C, strain iki3, hits give low values 1.01 | S. cerevisiae deletion strains, locus YLR418C, strain cdc73, hits give low values 0.948 | S. cerevisiae deletion strains, locus YML016C, strain PPZ1, hits give low values 0.99 | S. cerevisiae deletion strains, locus YML032C, strain rad52, hits give low values 0.999 | S. cerevisiae deletion strains, locus YML120C, strain ndi1, hits give low values 1.01 | S. cerevisiae deletion strains, locus YML124C, strain tub3, hits give low values 0.988 | S. cerevisiae deletion strains, locus YMR058W, strain fet3, hits give low values 1.01 | S. cerevisiae deletion strains, locus YMR078C, strain ctf18, hits give low values 0.978 | S. cerevisiae deletion strains, locus YMR125W, strain sto1, hits give low values 1.02 | S. cerevisiae deletion strains, locus YMR129W, hits give low values 1 | S. cerevisiae deletion strains, locus YMR205C, strain PFK2, hits give low values 1.02 | S. cerevisiae deletion strains, locus YMR223W, strain ubp8, hits give low values 0.962 | S. cerevisiae deletion strains, locus YMR231W, strain pep5, hits give low values 1.02 | S. cerevisiae deletion strains, locus YMR263W, strain SAP30, hits give low values 1.01 | S. cerevisiae deletion strains, locus YMR307W, strain GAS1, hits give low values 0.906 | S. cerevisiae deletion strains, locus YNL067W, strain RPL9B, hits give low values 1.01 | S. cerevisiae deletion strains, locus YNL071W, strain lat1, hits give low values 1.02 | S. cerevisiae deletion strains, locus YNL183C, strain NPR1, hits give low values 0.924 | S. cerevisiae deletion strains, locus YNL209W, strain ssb2, hits give low values 1.02 | S. cerevisiae deletion strains, locus YNL233W, strain BNI4, hits give low values 1 | S. cerevisiae deletion strains, locus YNL248C, strain rpa49, hits give low values 1.02 | S. cerevisiae deletion strains, locus YNL250W, strain rad50, hits give low values 0.969 | S. cerevisiae deletion strains, locus YNL271C, strain bni1, hits give low values 0.992 | S. cerevisiae deletion strains, locus YNL298W, strain CLA4, hits give low values 0.993 | S. cerevisiae deletion strains, locus YNL307C, strain MCK1, hits give low values 0.987 | S. cerevisiae deletion strains, locus YNL322C, strain KRE1 (second series), hits give low values 1.01 | S. cerevisiae deletion strains, locus YNL322C, strain KRE1, hits give low values 0.998 | S. cerevisiae deletion strains, locus YNR049C, strain mso1, hits give low values 1 | S. cerevisiae deletion strains, locus YNR052C, strain pop2, hits give low values 0.985 | S. cerevisiae deletion strains, locus YOL006C, strain TOP1, hits give low values 1.14 | S. cerevisiae deletion strains, locus YOL012C, strain htz1 0.803 | S. cerevisiae deletion strains, locus YOL147C, strain pex11, hits give low values 0.985 | S. cerevisiae deletion strains, locus YOR001W, strain rrp6, hits give low values 1.01 | S. cerevisiae deletion strains, locus YOR061W, strain CKA2, hits give low values 0.989 | S. cerevisiae deletion strains, locus YOR069W, strain VPS5, hits give low values 0.984 | S. cerevisiae deletion strains, locus YOR070C, strain gyp1, hits give low values 1.01 | S. cerevisiae deletion strains, locus YOR080W, strain dia2, hits give low values 1.01 | S. cerevisiae deletion strains, locus YOR083W, strain WHI5, hits give low values 1.02 | S. cerevisiae deletion strains, locus YOR106W, strain vam3, hits give low values 1.03 | S. cerevisiae deletion strains, locus YOR136W, strain idh2, hits give low values 0.986 | S. cerevisiae deletion strains, locus YOR144C, strain elg1, hits give low values 0.989 | S. cerevisiae deletion strains, locus YOR184W, strain ser1, hits give low values 1.03 | S. cerevisiae deletion strains, locus YOR231W, strain MKK1, hits give low values 0.996 | S. cerevisiae deletion strains, locus YOR265W, strain rbl2, hits give low values 1.01 | S. cerevisiae deletion strains, locus YOR270C, strain vph1, hits give low values 1.05 | S. cerevisiae deletion strains, locus YOR290C, strain snf2, hits give low values 1.01 | S. cerevisiae deletion strains, locus YOR316C, strain cot1, hits give low values 0.981 | S. cerevisiae deletion strains, locus YPL051W, strain arl3, hits give low values 1.01 | S. cerevisiae deletion strains, locus YPL055C, strain LGE1, hits give low values 1.05 | S. cerevisiae deletion strains, locus YPL078C, strain atp4, hits give low values 1.02 | S. cerevisiae deletion strains, locus YPL106C, strain sse1, hits give low values 1.02 | S. cerevisiae deletion strains, locus YPL240C, strain hsp82, hits give low values 1.01 | S. cerevisiae deletion strains, locus YPL256C, strain CLN2, hits give low values 1.01 | S. cerevisiae deletion strains, locus YPR119W, strain clb2, hits give low values 0.986 | S. cerevisiae deletion strains, locus YPR141C, strain kar3, hits give low values 0.981 | S. cerevisiae deletion strains, locus YPR163C, strain tif3, hits give low values 1.01 | S. cerevisiae deletion strains, locus YPR167C, strain met16, hits give low values 0.977 | S. cerevisiae deletion strains, strain wtn01, hits give low values 0.986 | S. cerevisiae strains, strain wild type, hits give low values 0.995
